Here are results for 25 compounds from PubChem BioAssay.

The other results are listed elsewhere or left out. Values without a mark were called inactive. Activity calls are given as the source filed them.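 How the source made its calls, unless noted: active means mean inhibition above about 50% in the one-dose retest (limit read from the data); inactive means the rest.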

Experiment [1] concerns the target Sentrin-specific protease 8 (Homo sapiens) (UniProt Q96LD8). Nature of the experiment: human SENP8 peptidase blockers, hit retest – biochemical, luminescence, single concentration, confirmation (AID 488912;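 active means mean inhibition across replicates above about 50%, limit read from the data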). As to conditions: Recombinant SENP8, Z-RLRGG-aminoluciferin luminescence, 60 min; at 12.5 µM; active compounds read high.
For experiment [2], the target named is Sentrin-specific protease 6 (Homo sapiens) (UniProt Q9GZR1). Description: inhibition of human SENP6 catalytic domain – biochemical, luminescence, single concentration, confirmation (AID 488915). As to conditions: recombinant SENP6, Z-RLRGG-aminoluciferin luminescence; at 12.5 µM; active compounds read high.
Sentrin-specific protease 6 (Homo sapiens), sequence (Q9GZR1 628-1112 limits assumed): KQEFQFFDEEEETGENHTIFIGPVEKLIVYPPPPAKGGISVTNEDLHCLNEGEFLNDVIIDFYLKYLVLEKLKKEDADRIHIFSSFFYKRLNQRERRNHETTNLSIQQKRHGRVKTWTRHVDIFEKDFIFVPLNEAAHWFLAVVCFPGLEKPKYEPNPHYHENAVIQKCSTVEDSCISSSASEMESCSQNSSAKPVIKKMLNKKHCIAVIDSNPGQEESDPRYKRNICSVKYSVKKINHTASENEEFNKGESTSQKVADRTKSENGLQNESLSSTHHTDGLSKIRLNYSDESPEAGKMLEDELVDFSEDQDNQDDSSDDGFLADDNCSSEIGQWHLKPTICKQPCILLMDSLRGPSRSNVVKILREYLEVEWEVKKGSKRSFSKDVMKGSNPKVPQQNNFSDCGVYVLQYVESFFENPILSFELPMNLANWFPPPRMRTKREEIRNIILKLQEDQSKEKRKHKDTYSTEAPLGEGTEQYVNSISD
Experiment [3] has as its target Sentrin-specific protease 7 (Homo sapiens) (UniProt Q9BQF6). Nature of the experiment: human SENP7 peptidase blockers, hit retest – biochemical, luminescence, single concentration, confirmation (AID 488917). As to conditions: recombinant SENP7, Z-RLRGG-aminoluciferin luminescence, 40 min; at 12.5 µM; active compounds read high.
The target in experiment [4] is Caspase-3 (Homo sapiens) (UniProt P42574). Nature of the experiment: human caspase-3 activity blockade, out-of-family – biochemical, single concentration, selectivity assay for SENP inhibitor project, confirmation (AID 488918;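 active means mean inhibition above about 50%, limit read from the data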;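 further: plate controls were enzyme with DMSO for no effect and wells without caspase-3 for full effect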). As to conditions: purified caspase-3, Z-DEVD-aminoluciferin luminescence, 60 min; at 12.5 µM; active compounds read high.
Caspase-3 (Homo sapiens), sequence (P42574 28-227 limits assumed): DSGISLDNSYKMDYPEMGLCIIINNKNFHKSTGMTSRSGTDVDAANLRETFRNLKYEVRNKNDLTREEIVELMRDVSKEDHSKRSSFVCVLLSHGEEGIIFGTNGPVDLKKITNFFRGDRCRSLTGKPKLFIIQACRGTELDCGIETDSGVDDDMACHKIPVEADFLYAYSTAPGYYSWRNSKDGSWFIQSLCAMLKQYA
Experiment [5] can be described thus: Ultra-Glo luciferase signal interference – biochemical, single concentration, SENP8 reaction pre-completed, artefact control for SENP inhibitor project, confirmation (AID 488919;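 active means mean inhibition above about 50% when retested at one dose, limit read from the data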;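 further: plate controls were DMSO wells with completed reaction for no effect and substrate without enzyme for full effect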). As to conditions: Pre-incubated SENP8/Z-RLRGG-aminoluciferin, luciferase luminescence interference; at 12.5 µM; active compounds read high.

Sentrin-specific protease 8 (Homo sapiens), sequence (Q96LD8 whole entry, looked up, the tested form may be a part): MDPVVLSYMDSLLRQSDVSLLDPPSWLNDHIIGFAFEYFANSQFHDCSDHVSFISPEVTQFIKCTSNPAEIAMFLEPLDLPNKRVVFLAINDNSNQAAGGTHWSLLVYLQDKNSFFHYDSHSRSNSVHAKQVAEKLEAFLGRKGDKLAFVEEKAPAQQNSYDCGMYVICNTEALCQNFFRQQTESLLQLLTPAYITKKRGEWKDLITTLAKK
Sentrin-specific protease 7 (Homo sapiens), sequence (Q9BQF6 706-1050 limits assumed): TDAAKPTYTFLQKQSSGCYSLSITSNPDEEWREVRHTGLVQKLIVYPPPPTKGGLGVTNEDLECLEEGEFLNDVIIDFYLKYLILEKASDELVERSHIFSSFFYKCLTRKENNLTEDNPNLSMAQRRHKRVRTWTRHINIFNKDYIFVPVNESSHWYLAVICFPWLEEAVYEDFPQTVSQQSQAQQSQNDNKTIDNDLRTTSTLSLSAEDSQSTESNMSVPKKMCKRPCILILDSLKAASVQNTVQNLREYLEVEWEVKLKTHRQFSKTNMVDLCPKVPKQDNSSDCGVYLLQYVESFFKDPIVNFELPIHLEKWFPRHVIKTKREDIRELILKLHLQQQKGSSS

As to `COc1ccc(/C=C2/SC(=O)N(CCCCCC(=O)Nc3ccccc3C(=O)O)C2=S)cc1`, the inhibition is -4.2% in experiment [1]; 0.2% in experiment [2]; 2.7% in experiment [3]; -3.8% in experiment [4]; 8.6% in experiment [5].

`O=C(Nc1ccc(NC(=O)c2ccco2)c(Cl)c1)c1cccc([N+](=O)[O-])c1`: the inhibition in experiment [1] was 8.7%; in experiment [2] it was 6.1%; in experiment [3], -6.7%; in experiment [4] it was -0.7%; in experiment [5] it was -0.2%.

`COc1cccc(C(=O)Nc2nc3ccc(S(C)(=O)=O)cc3s2)c1`: the inhibition is 4.4% in experiment [1]; 86.4% (active) in experiment [2]; 98.9% (active) in experiment [3]; 89.2% (active) in experiment [4]; 73.5% (active) in experiment [5].

On to `C/C(=N\Nc1nc2ccccc2[nH]1)c1cccs1`, for which the inhibition was 49.6% in experiment [1]; 49.2% in experiment [2]; 81.2% (active) in experiment [3]; 63.1% (active) in experiment [4]; 61.7% (active) in experiment [5].

Take `c1ccc(-c2noc(-c3cccs3)n2)nc1`: the inhibition in experiment [1] is 90% (active); in experiment [2], 91.3% (active); in experiment [3], 98.9% (active); in experiment [4], 95.4% (active); in experiment [5], 90.1% (active).

On to `C1=C(CCNc2ncnc3c2cnn3-c2ccccc2)CCCC1`, for which the inhibition in experiment [1] is 2%; in experiment [2], 22%; in experiment [3], -1.5%; in experiment [4], 39.5%; in experiment [5] it was -4.4%.

For `O=C(Nc1ccc2c(c1)CCC2)c1cccc(S(=O)(=O)Nc2ccccc2Cl)c1`, the inhibition in experiment [1] was 44%; in experiment [2], 40.3%; in experiment [3], 50.8% (active); in experiment [4] it was 13.2%; in experiment [5], 4.6%.

As for `Cn1cccc1C(=O)OCC(=O)c1ccc(Br)s1`, the inhibition is 78.3% (active) in experiment [1]; 78.3% (active) in experiment [2]; 95.5% (active) in experiment [3]; 77.3% (active) in experiment [4]; 54.7% (active) in experiment [5].

On to `O=[N+]([O-])c1ccccc1N/N=C1\CCc2ccccc21`, for which the inhibition in experiment [1] was -9.3%; in experiment [2], -5.8%; in experiment [3], -10.4%; in experiment [4] it was 0.7%; in experiment [5] it was -0.8%.

As for `Cc1ccc(-n2ncc3c(Nc4cccc(C(=O)O)c4)ncnc32)cc1`, the inhibition is 93.9% (active) in experiment [1]; 98.1% (active) in experiment [2]; 102% (active) in experiment [3]; 44.3% in experiment [4]; 83.5% (active) in experiment [5].

On to `CC(=O)Nc1ccc(/C=N/NC(=O)c2cccs2)cc1`, for which the inhibition in experiment [1] is 31.2%; in experiment [2] it was 34%; in experiment [3], 78.5% (active); in experiment [4] it was 82.4% (active); in experiment [5], 58.1% (active).

Turning to `O=C(Nc1nnc(SCc2ccccc2)s1)c1ccco1`, the inhibition is 6.7% in experiment [1]; 40.5% in experiment [2]; 23.6% in experiment [3]; 61.1% (active) in experiment [4]; 13.1% in experiment [5].

With `O=C(Nc1ccc(C(=O)O)c(O)c1)c1ccccc1`, the inhibition was 73% (active) in experiment [1]; 73.7% (active) in experiment [2]; 94.9% (active) in experiment [3]; 93.7% (active) in experiment [4]; 82.8% (active) in experiment [5].

As for `O=C(NCc1ccccn1)c1c(O)c2c([nH]c1=O)CCCC2`, the inhibition is -0.6% in experiment [1]; 0.3% in experiment [2]; -5.1% in experiment [3]; -3.9% in experiment [4]; -3.1% in experiment [5].

As for `COc1ccc(C(=O)Nc2ccc3c(c2)OCO3)cc1OC`, the inhibition is 8.9% in experiment [1]; 77.3% (active) in experiment [2]; 93.5% (active) in experiment [3]; 91.3% (active) in experiment [4]; 77.4% (active) in experiment [5].

As for `CCc1ccc(NC(=O)C(=O)NNC(=O)c2cccs2)cc1`, the inhibition in experiment [1] is 58.4% (active); in experiment [2] it was 73.4% (active); in experiment [3], 93.2% (active); in experiment [4], 89.9% (active); in experiment [5], 5.2%.

Turning to `COc1ccc(/C=N/Nc2ccccc2C(=O)O)cc1`, the inhibition in experiment [1] was 97.3% (active); in experiment [2], 97.5% (active); in experiment [3], 103% (active); in experiment [4], 96% (active); in experiment [5], 97.6% (active).

Regarding `CCOc1ccc(C(=O)Nc2cccc(SC)c2)cc1`, the inhibition in experiment [1] is -21.9%; in experiment [2], 80.1% (active); in experiment [3], 96.7% (active); in experiment [4], 76.3% (active); in experiment [5], 85.8% (active).

Regarding `O=C(Nc1ccccc1C(=O)Nc1ccncc1)c1ccc([N+](=O)[O-])cc1`, the inhibition in experiment [1] is 47.2%; in experiment [2], 57.2% (active); in experiment [3] it was 85.4% (active); in experiment [4], 65.1% (active); in experiment [5], 10.6%.

With `Oc1ccccc1-c1cc(-c2ccc(Cl)cc2)n[nH]1`, the inhibition in experiment [1] is 93.9% (active); in experiment [2], 94.4% (active); in experiment [3], 99.9% (active); in experiment [4], 68.9% (active); in experiment [5], 75.2% (active).

For `Cc1ccccc1C(=O)Nc1ccc(N2CCCCCC2)cc1`, the inhibition in experiment [1] is 73.8% (active); in experiment [2] it was 72.6% (active); in experiment [3], 91.7% (active); in experiment [4], 67.2% (active); in experiment [5] it was 51.9% (active).

As for `COc1cccc(C(=O)c2cc3ccc(O)cc3oc2=O)c1`, the inhibition was 98.7% (active) in experiment [1]; 100% (active) in experiment [2]; 103% (active) in experiment [3]; 98.7% (active) in experiment [4]; 98% (active) in experiment [5].

With `Cc1ccc(O)c(CNc2nc3ccccc3n2C)c1`, the inhibition in experiment [1] was -5%; in experiment [2] it was -7.9%; in experiment [3], 7.6%; in experiment [4], 8.9%; in experiment [5], -0.5%.

On to `O=C(Nc1ccccc1Cl)Nc1cccc2cccnc12`, for which the inhibition in experiment [1] is 35.6%; in experiment [2] it was 37.2%; in experiment [3], 75.2% (active); in experiment [4], 25.9%; in experiment [5] it was 32.6%.

As to `COc1ccccc1C(=O)Nc1ccc(NC(=O)c2ccco2)c(C)c1`, the inhibition in experiment [1] was 45.3%; in experiment [2], 47.1%; in experiment [3], 81.2% (active); in experiment [4], 82.5% (active); in experiment [5] it was 58.6% (active).

By inhibition is commonly meant the change of the read-out against control, counted positive when it falls.
